# Laboratory results published in PubChem BioAssay AID602477 (National Center for Advancing Translational Sciences (NCATS), 2012).
# Records with an inconclusive call do not appear. The source made the active and inactive calls. Calls come from the whole dose curve; as a rule, active = well fitted activation curve with a large enough effect; inconclusive = small, poorly fitted or top-dose-only effect; inactive = no such curve, though single readings can be large or run the other way.
# Assay: FLuc inhibitory activity for the follow-up compounds in a cell-based assay to assess the activity of miR-21
# Settings: HeLa miR-21-FLuc reporter, luciferase luminescence, 48 h; series mostly up to 38.3 µM; activity change, positive = activation: at the top concentration
# Text: NCGC Assay Overview: Firefly (Photinus pyralis) luciferase is one of the most commonly used transcriptional reporters. It is considered one of the more dynamically responsive reporters - that is, responsive to changes in reporter transcription - as it requires no post-translational modifications and is enzymatically active directly after protein synthesis (Wood, 1998). With no endogenous expression in mammalian cells and without the requirement of external excitation, it offers very little background signal, thus generally providing excellent signal to background for most assays. Previous profiling work to determine the prevalence of compounds that affect FLuc enzymatic activity (PubChem AID 411) identified that ~3% of the MLSMR library (then at ~72K) inhibited FLuc (Auld et al., 2008). […] Of the compounds identified in this profile that inhibited FLuc, 151 compounds were selected for further analysis, in an effort to better understand their mode of inhibiting FLuc. The assay described here was to determine the activity of the compounds in a cell-based firefly luciferase reporter gene assay originally designed to identify antagonists of miR-21. Compounds that inhibit miR-21 or compounds that stabilize FLuc intracellularly are identified as active compounds in the assay.
# NCGC Assay Protocol Summary: Reagents: In-house detection reagent: 300mM Tris-HCl, 300mM Trizma base, 300mM MgCl, 1% Triton-X100, 5mM DTT, 500uM Coenzyme A trilithium salt (Sigma #C3019),450uM ATP (Sigma #A7699), 1mM D-luciferin sodium salt monohydrate (Biosynth #L8240) HeLa cells stably expressing firefly luciferase (FLuc) under the control of a CMV promoter (upstream) and a miR-21 binding sequence directly downstream of the gene. These cells endogenously express miR-21. Control compounds used were two known firefly luciferase inhibitors (3-(5-(3-chlorophenyl)-1,2,4-oxadiazol-3-yl)benzoic acid and 5-(2-fluorophenyl)-3-phenyl-1,2,4-oxadiazole), and DMSO. Assay Summary: 6uL of HeLa miR-21-FLuc cells in assay buffer (DMEM, Invitrogen #21063-029; 10% FBS, HyClone #SH30071.03) were dispensed at 2000cells/well (3.3 x 10^5 cells/mL) into Greiner solid-white TC-treated 1536-well plates using a Multidrop Combi (Thermo Fisher Scientific). Plates were incubated for one hour at 37 degree Celsius, 95% humidity, 5% CO2. These assay plates were then treated with 23nL of compound or DMSO using a Kalypsys pin tool, which allows for delivery of a 12-point titration of each compound to the assay plate, with a final compound concentration ranging from approximately ~38uM to 0.2nM. Assay plates were then incubated for 48 hours. After incubation, plates were allowed to come to RT for one hour prior to delivery of 3uL of 3X luciferase detection reagent. After a 15 minute incubation to allow for cell lysis, luciferase activity was measured using a ViewLux CCD imager (PerkinElmer), with an average exposure time of 2-12 seconds.
Compound,Potency,"activity change, positive = activation"
O=C(O)c1cccc(NC(=O)c2ccc(COc3ccc(Cl)cc3)cc2)c1,12.6 µM (active),–
COc1ccc(-c2nc3ccccc3s2)cc1NC(=O)c1ccc(F)cc1,12.6 µM (active),–
COc1ccc2nc(NC(=O)c3ccc(NS(=O)(=O)c4cccs4)cc3)sc2c1,8.95 µM (active),–
COc1ccc(-c2cccc(C(=O)Nc3cccc(C(=O)O)c3)c2)cc1,4.49 µM (active),–
Cn1c(N/N=C/c2cc3ccccc3nc2Cl)nc2ccccc21,0.711 µM (active),–
COc1ccc(-c2nc3ccccc3s2)cc1O,1.79 µM (active),–
CCOc1ccc2nc(NC(=O)c3ccoc3C)sc2c1,0.1 µM (active),–
COc1ccc(C(=O)Nc2ccccc2C(=O)Nc2ccc(C(=O)O)cc2)cc1,8.95 µM (active),–
C/C(=N\NC(=O)c1ccccc1NC(=O)c1ccc(Cl)cc1)c1ccncc1,0.0449 µM (active),–
Cc1c(NS(C)(=O)=O)cccc1-c1nc2ccccc2s1,4 µM (active),–
Cc1ccc(S(=O)(=O)N2CCN(C(=O)c3ccccc3-c3nc4ccccc4s3)CC2)c(C)c1,20 µM (active),–
O=C(Nc1ccccc1C(=O)O)c1ccccc1,25.2 µM (active),–
O=C(O)c1cccc(NC(=O)c2ccc(Cl)c(S(=O)(=O)N3CCCCCC3)c2)c1,0.634 µM (active),–
CC(C)C(=O)Nc1cccc(C(=O)Nc2ccccc2C(=O)O)c1,–,31.7% (inactive)
O=C(Nc1ccccc1C(=O)O)c1ccc(NC(=O)C2CCCCC2)cc1,–,13.7% (inactive)
CC(C)c1ccc(-c2nc3ccccc3s2)cc1,0.0252 µM (active),–
COc1ccc(C(=O)Nc2nc3ccc(OC)cc3s2)cc1,2.83 µM (active),–
CC(C)Oc1ccc(C(=O)Nc2ccc(-c3nc4ccccc4s3)cc2)cc1,1.13 µM (active),–
Cc1cccc(C(=O)Nc2ccc(-c3nc4ccccc4s3)cc2Cl)c1,12.6 µM (active),–
Cc1ccc2sc(-c3ccc(N)cc3)nc2c1,0.0504 µM (active),–

Compound,Potency,"activity change, positive = activation"
CCOc1ccc2nc(NC(=O)c3ccccn3)sc2c1,0.0565 µM (active),–
COc1c(C)cccc1C(=O)Nc1ccc(-c2nc3ccccc3s2)c(Cl)c1,22.5 µM (active),–
COc1ccc(C(=O)Nc2ccccc2C(=O)Nc2ccccc2C(=O)O)cc1,8.95 µM (active),–
Cc1ccc2sc(-c3ccc(NC(=O)c4cc(-n5cnnc5)ccc4Cl)cc3)nc2c1,1.79 µM (active),–
COc1ccc(C(=O)Nc2ccccc2C(=O)N/N=C/c2ccc(O)c(OC)c2)cc1,–,-59.6% (inactive)
CCOc1ccc2nc(NC(=O)c3cc([N+](=O)[O-])ccc3N3CCOCC3)sc2c1,5.04 µM (active),–
COc1ccc2nc(NC(=O)CCc3nc(-c4ccccc4F)no3)sc2c1,2.52 µM (active),–
Cc1ccc2nc(-c3ccc(NC(=O)CN4CCN(C(=O)c5ccco5)CC4)cc3)sc2c1,4.49 µM (active),–
COc1ccc(CC(=O)Nc2cccc(C(=O)Nc3ccccc3C(=O)O)c2)cc1OC,5.04 µM (active),–
CCOc1ccc2nc(NC(=O)c3cccnc3)sc2c1,1.13 µM (active),–
Nc1ccc(-c2nc3cc(N)ccc3s2)cc1,2.25 µM (active),–
COc1ccc(NS(=O)(=O)c2cccc(C(=O)Nc3ccccc3C(=O)O)c2)cc1,–,5.31% (inactive)
O=C(Nc1c(Cl)cc(Cl)cc1-c1nc2ccccc2s1)c1ccc(Br)o1,12.6 µM (active),–
O=C(Nc1ccccc1C(=O)O)c1ccc(Cl)c(S(=O)(=O)N2CCOCC2)c1,12.6 µM (active),–
CC(C)(C)C(=O)Nc1ccc(-c2nc3ccccc3s2)cc1,–,-76.5% (inactive)
Oc1ccc(-c2nc3ccccc3s2)c(O)c1,11.3 µM (active),–
Nc1ccc(-c2nc3ccc(N)cc3s2)cc1,0.283 µM (active),–
O=C(O)c1ccc(NC(=O)c2cccc(C(=O)Nc3ccc(C(=O)O)cc3)c2)cc1,–,8.99% (inactive)
COc1ccc2nc(NC(=O)c3nc(S(=O)(=O)Cc4ccc(C)cc4)ncc3Cl)sc2c1,2.52 µM (active),–
Cc1ccc(C(=O)Nc2cccc(C(=O)O)c2)cc1,0.126 µM (active),–
